# Legend:
# Test in all cases: DAPPL (digital affinity profiling via proximity ligation, sequencing); 10 mM Tris-HCl pH 7.5, 50 mM NaCl, 1 mM DTT, 4% glycerol, room temperature, 30 min; GST-TFs on glutathione beads, 16-mer random dsDNA library, 0.1% formaldehyde crosslink after washing; high values mean tight binding
# Settings in all cases: protein: recombinant; tags: N-terminal GST; dsDNA, one strand shown
# ERF = biological target: T1, ERF (Homo sapiens, UniProt P50548 1-548)
# T1 sequence: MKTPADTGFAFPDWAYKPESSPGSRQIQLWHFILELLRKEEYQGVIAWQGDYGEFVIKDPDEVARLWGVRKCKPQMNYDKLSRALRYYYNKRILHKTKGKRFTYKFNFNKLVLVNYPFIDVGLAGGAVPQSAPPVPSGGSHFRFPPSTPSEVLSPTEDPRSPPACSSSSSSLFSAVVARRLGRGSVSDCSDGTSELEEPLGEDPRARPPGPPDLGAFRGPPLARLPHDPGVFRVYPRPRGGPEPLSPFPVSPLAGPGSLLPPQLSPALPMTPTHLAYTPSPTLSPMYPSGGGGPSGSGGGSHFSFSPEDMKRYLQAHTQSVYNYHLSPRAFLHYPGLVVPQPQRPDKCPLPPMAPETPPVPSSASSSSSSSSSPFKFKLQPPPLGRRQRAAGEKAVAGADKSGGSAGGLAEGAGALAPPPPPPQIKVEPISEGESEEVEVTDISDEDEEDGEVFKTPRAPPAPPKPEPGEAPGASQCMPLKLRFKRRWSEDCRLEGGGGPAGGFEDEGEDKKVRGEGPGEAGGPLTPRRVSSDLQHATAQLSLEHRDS
# Outline: (§1)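 A tag-only sample was pooled with DNA-barcoded human transcription factors that had been expressed in yeast as GST fusions and captured on glutathione beads. The pools were incubated for 30 min at room temperature with 200 nmole of a random double-stranded 16-mer DNA library in Tris/NaCl/DTT/glycerol buffer, then washed, crosslinked with 0.1% formaldehyde, proximity-ligated (BsaI/T4 ligase, 1 h, 37 °C), PCR-amplified and sequenced on an Illumina NextSeq500. Binding signal is each hexamer's read frequency for a factor divided by its frequency for the tag-only sample.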
# SPI1 = SPI1 (Homo sapiens, UniProt P17947 1-270)
# Outline: as §1
# ELK3 = biological target: T2, ELK3 (Homo sapiens, UniProt P41970 1-407)
# T2 sequence: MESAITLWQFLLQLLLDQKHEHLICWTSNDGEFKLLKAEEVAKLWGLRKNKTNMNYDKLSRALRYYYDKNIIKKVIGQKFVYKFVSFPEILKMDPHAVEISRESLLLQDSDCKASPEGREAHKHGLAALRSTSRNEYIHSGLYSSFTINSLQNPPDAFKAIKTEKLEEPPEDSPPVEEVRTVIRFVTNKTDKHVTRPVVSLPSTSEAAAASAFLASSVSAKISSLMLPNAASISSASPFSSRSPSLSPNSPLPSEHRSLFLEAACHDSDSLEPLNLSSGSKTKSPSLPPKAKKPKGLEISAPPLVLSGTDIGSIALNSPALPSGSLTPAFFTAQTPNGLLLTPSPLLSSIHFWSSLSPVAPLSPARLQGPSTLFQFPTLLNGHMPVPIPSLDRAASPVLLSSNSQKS
# Outline: as §1
# ETV1 = ETV1 (Homo sapiens, UniProt P50549 1-477)
# ETV1, sequence (P50549 whole entry): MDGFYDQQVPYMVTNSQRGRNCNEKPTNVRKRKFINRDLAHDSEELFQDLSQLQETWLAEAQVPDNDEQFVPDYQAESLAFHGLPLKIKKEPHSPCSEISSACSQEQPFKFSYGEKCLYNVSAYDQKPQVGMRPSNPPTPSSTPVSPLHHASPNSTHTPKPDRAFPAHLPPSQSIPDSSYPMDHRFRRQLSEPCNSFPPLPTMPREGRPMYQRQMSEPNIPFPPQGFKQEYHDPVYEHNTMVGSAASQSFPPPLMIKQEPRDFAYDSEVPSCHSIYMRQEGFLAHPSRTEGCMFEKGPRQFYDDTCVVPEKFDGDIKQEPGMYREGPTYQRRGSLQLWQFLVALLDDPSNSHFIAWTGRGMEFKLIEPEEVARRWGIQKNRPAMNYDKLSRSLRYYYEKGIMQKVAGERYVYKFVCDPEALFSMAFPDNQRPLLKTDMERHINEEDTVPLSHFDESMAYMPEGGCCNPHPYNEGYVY
# Outline: as §1
# ETV3L = biological target: T3, ETV3L (Homo sapiens, UniProt Q6ZN32 1-361)
# T3 sequence: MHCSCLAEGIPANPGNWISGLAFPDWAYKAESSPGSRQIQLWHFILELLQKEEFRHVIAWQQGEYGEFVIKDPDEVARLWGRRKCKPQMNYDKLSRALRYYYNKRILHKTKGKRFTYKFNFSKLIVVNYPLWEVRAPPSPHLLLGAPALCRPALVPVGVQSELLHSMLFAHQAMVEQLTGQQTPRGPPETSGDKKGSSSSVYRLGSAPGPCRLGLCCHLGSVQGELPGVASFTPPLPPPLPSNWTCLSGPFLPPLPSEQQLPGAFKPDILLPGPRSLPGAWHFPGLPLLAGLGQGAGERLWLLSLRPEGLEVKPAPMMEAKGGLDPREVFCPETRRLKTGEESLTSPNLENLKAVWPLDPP
# Outline: as §1
# ETV7 = biological target: T4, ETV7 (Homo sapiens, UniProt Q9Y603 1-341)
# T4 sequence: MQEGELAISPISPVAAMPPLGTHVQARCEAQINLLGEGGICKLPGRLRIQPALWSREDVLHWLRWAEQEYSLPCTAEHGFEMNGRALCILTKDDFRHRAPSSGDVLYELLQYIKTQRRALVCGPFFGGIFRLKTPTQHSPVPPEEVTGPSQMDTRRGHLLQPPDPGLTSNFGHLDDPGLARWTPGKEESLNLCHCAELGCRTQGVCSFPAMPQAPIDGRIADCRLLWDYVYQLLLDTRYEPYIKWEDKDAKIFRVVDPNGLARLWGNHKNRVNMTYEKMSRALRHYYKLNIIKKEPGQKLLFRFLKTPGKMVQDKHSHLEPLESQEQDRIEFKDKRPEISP
# Outline: as §1
# ETV3 = biological target: T5, ETV3 (Homo sapiens, UniProt P41162-2 1-143)
# T5 sequence: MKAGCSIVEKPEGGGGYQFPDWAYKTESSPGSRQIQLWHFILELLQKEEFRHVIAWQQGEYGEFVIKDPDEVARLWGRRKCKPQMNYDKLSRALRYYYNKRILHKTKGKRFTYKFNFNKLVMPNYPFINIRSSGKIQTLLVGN
# Outline: as §1
# EHF = biological target: T6, EHF (Homo sapiens, UniProt Q9NZC4 1-300)
# T6 sequence: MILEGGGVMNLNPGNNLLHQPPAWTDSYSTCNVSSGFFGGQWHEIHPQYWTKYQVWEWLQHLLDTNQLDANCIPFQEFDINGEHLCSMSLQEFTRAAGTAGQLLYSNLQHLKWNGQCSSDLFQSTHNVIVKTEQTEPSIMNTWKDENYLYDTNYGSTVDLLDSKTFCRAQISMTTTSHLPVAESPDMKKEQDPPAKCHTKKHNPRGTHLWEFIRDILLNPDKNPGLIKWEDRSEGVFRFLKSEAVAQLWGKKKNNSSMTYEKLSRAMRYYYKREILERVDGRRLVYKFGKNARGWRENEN
# Outline: as §1
# ELF5 = biological target: T7, ELF5 (Homo sapiens, UniProt Q9UKW6-2 1-255)
# T7 sequence: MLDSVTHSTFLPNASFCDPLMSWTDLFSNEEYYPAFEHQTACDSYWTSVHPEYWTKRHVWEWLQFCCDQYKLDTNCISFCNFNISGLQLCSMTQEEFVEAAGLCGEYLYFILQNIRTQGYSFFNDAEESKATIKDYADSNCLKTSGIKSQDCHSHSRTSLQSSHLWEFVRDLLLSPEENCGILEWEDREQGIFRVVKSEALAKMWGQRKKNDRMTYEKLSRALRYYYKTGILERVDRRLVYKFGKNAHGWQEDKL
# Outline: as §1
# ETV6 = ETV6 (Homo sapiens, UniProt P41212 1-452)
# ETV6, sequence (P41212 whole entry): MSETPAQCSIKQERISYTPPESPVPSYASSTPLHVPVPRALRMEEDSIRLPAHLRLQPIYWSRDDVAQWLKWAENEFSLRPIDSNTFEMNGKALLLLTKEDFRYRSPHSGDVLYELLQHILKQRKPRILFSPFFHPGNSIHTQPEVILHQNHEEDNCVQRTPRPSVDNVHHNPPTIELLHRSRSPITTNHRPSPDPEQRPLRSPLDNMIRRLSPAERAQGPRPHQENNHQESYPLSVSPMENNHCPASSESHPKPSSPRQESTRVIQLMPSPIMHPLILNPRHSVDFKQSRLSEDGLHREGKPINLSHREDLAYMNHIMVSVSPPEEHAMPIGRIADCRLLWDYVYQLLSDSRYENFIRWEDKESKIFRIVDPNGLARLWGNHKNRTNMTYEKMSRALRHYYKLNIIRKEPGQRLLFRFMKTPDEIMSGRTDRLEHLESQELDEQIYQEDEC
# Outline: as §1
# ERG = biological target: T8, ERG (Homo sapiens, UniProt P11308 1-479)
# T8 sequence: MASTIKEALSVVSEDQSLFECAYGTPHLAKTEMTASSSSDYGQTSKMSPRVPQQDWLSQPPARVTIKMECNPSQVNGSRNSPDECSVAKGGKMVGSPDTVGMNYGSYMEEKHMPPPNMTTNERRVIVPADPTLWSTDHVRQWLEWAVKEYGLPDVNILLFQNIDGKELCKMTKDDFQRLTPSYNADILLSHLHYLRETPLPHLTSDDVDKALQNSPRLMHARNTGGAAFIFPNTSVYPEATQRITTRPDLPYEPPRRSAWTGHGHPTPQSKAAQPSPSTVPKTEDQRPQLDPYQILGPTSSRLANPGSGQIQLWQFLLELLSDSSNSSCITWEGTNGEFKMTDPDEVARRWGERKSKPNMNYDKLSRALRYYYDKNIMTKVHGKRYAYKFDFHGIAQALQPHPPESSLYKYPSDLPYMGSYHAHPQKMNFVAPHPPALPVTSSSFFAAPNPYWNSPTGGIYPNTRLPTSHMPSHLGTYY
# Outline: as §1
# SPIB = SPIB (Homo sapiens, UniProt Q01892 1-262)
# SPIB, sequence (Q01892 whole entry): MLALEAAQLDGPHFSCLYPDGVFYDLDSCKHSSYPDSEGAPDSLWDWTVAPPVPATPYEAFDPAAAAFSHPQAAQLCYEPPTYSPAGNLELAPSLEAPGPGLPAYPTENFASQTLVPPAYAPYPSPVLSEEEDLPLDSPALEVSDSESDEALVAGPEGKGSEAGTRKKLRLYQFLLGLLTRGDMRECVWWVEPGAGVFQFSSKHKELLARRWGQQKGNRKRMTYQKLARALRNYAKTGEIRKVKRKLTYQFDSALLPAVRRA
# Outline: as §1
# ETS2 = biological target: T9, ETS2 (Homo sapiens, UniProt P15036 1-469)
# T9 sequence: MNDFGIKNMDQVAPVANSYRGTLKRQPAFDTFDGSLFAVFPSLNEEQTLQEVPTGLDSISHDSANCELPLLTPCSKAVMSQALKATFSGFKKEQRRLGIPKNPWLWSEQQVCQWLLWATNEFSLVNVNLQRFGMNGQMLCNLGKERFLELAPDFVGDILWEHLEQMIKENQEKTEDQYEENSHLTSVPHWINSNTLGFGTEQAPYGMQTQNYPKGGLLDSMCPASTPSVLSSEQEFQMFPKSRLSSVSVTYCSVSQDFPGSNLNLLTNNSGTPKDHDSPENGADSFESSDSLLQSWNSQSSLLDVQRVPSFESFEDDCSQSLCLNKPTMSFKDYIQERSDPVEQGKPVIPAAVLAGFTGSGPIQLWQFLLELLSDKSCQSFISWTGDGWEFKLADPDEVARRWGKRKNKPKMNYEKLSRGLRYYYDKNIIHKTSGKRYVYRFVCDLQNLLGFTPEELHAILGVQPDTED
# Outline: as §1
# GABPA = biological target: T10, GABPA (Homo sapiens, UniProt Q06546 1-454)
# T10 sequence: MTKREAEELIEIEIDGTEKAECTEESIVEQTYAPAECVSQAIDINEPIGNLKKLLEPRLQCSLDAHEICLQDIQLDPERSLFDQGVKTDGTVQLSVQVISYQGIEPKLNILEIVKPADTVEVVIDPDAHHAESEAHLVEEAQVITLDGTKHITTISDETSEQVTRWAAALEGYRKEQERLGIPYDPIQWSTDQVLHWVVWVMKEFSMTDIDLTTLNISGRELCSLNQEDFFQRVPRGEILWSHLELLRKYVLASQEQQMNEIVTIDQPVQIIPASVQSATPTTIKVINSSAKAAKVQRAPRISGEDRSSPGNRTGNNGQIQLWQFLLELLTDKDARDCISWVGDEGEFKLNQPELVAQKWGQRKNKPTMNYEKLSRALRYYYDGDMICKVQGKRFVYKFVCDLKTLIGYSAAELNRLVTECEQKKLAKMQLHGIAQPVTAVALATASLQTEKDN
# Outline: as §1
# ELF1 = ELF1 (Homo sapiens, UniProt P32519 1-619)
# ELF1, sequence (P32519 whole entry): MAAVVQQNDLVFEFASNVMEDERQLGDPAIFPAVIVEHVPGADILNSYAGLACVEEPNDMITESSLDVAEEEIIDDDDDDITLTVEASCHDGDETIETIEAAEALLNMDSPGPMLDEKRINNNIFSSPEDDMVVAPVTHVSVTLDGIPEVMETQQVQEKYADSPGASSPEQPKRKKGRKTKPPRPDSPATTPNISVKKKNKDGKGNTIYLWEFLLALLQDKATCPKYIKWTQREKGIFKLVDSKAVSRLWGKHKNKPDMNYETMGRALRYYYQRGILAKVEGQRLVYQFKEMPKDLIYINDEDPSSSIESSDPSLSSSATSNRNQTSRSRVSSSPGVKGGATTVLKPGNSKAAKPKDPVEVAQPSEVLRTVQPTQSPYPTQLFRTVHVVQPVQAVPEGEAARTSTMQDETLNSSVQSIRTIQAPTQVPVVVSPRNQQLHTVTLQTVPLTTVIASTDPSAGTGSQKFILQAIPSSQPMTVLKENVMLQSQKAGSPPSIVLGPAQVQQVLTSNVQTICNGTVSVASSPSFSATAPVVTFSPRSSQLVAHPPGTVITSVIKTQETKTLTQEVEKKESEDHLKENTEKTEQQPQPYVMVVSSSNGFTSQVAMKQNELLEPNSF
# Outline: as §1
# FEV = biological target: T11, FEV (Homo sapiens, UniProt Q99581 1-238)
# T11 sequence: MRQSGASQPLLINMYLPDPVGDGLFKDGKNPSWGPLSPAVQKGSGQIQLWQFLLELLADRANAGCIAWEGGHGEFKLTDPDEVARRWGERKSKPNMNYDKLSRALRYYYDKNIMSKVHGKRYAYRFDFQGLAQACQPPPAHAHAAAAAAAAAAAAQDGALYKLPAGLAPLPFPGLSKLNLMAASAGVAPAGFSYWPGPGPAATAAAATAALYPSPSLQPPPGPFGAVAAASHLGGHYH
# Outline: as §1
sequence,measurement,setting,value
TGGGCC,binding signal,ERF,"1.03 fold enrichment (6-mer frequency, TF over GST control)"
AAGGGG,binding signal,SPI1,"1.36 fold enrichment (6-mer frequency, TF over GST control)"
same,binding signal,ELK3,"1.05 fold enrichment (6-mer frequency, TF over GST control)"
same,binding signal,ETV1,"1.07 fold enrichment (6-mer frequency, TF over GST control)"
AGCACC,binding signal,ERF,"1.03 fold enrichment (6-mer frequency, TF over GST control)"
same,binding signal,ETV3L,"1.04 fold enrichment (6-mer frequency, TF over GST control)"
GACGAT,binding signal,ERF,"1.02 fold enrichment (6-mer frequency, TF over GST control)"
same,binding signal,ETV7,"1 fold enrichment (6-mer frequency, TF over GST control)"
TTGGAC,binding signal,ERF,"1.02 fold enrichment (6-mer frequency, TF over GST control)"
same,binding signal,ETV3,"1.01 fold enrichment (6-mer frequency, TF over GST control)"
CGGTAA,binding signal,EHF,"1.01 fold enrichment (6-mer frequency, TF over GST control)"
same,binding signal,ELF5,"1.05 fold enrichment (6-mer frequency, TF over GST control)"
GCGCTA,binding signal,ELK3,"1.13 fold enrichment (6-mer frequency, TF over GST control)"
same,binding signal,ERF,"1.05 fold enrichment (6-mer frequency, TF over GST control)"
same,binding signal,ETV6,"1 fold enrichment (6-mer frequency, TF over GST control)"
AAGACA,binding signal,ERG,"1 fold enrichment (6-mer frequency, TF over GST control)"
same,binding signal,SPIB,"1.02 fold enrichment (6-mer frequency, TF over GST control)"
same,binding signal,ELK3,"1.01 fold enrichment (6-mer frequency, TF over GST control)"
same,binding signal,ERF,"1.07 fold enrichment (6-mer frequency, TF over GST control)"
same,binding signal,ETV3L,"1.01 fold enrichment (6-mer frequency, TF over GST control)"
same,binding signal,ETS2,"1.01 fold enrichment (6-mer frequency, TF over GST control)"
same,binding signal,ETV7,"1.04 fold enrichment (6-mer frequency, TF over GST control)"
GTCTGT,binding signal,ETV1,"1.01 fold enrichment (6-mer frequency, TF over GST control)"
GTCTGC,binding signal,GABPA,"1.01 fold enrichment (6-mer frequency, TF over GST control)"
CGCGGT,binding signal,ETV1,"1.03 fold enrichment (6-mer frequency, TF over GST control)"
GGTGCT,binding signal,ETV1,"1.08 fold enrichment (6-mer frequency, TF over GST control)"
GGCCAC,binding signal,GABPA,"1.02 fold enrichment (6-mer frequency, TF over GST control)"
same,binding signal,ELF1,"1.03 fold enrichment (6-mer frequency, TF over GST control)"
same,binding signal,EHF,"1.03 fold enrichment (6-mer frequency, TF over GST control)"
same,binding signal,FEV,"1.05 fold enrichment (6-mer frequency, TF over GST control)"
same,binding signal,ETS2,"1 fold enrichment (6-mer frequency, TF over GST control)"
CAGTTT,binding signal,SPIB,"1.03 fold enrichment (6-mer frequency, TF over GST control)"
same,binding signal,ELK3,"1.04 fold enrichment (6-mer frequency, TF over GST control)"
same,binding signal,ERF,"1.01 fold enrichment (6-mer frequency, TF over GST control)"
AGGACT,binding signal,GABPA,"1.05 fold enrichment (6-mer frequency, TF over GST control)"
same,binding signal,ELF1,"1 fold enrichment (6-mer frequency, TF over GST control)"
same,binding signal,FEV,"1.01 fold enrichment (6-mer frequency, TF over GST control)"
same,binding signal,ETV3,"1.06 fold enrichment (6-mer frequency, TF over GST control)"
GGTTGC,binding signal,SPIB,"1 fold enrichment (6-mer frequency, TF over GST control)"
same,binding signal,ETV3L,"1.01 fold enrichment (6-mer frequency, TF over GST control)"
CAGCAA,binding signal,ELK3,"1.01 fold enrichment (6-mer frequency, TF over GST control)"
same,binding signal,ERF,"1.04 fold enrichment (6-mer frequency, TF over GST control)"
same,binding signal,ETV7,"1.06 fold enrichment (6-mer frequency, TF over GST control)"
ATAGAG,binding signal,ERF,"1.01 fold enrichment (6-mer frequency, TF over GST control)"

# From publication PMC7862700, “An all-to-all approach to the identification of sequence-specific readers for epigenetic DNA modifications on cytosine”
